The source of these data is PubChem BioAssay AID624255 (Broad Institute, 2012).

Among all 77,000 compounds or so, about 4,600 (6%) were called active. Another 1% or so got no clear call; they are omitted. Only a selection was taken, and actives are over-represented in it overall. Unmarked numbers belong to inactive results.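 The calls were made as follows: active = mean inhibition above about 93%, with at least 55% of replicates each passing it (limit read from the data, passing the limit was not always enough); inconclusive = only one of those two conditions holds; inactive = neither condition holds.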

By inhibition is commonly meant the change of the read-out against control, counted positive when it falls.

A short description of the experiment: growth inhibition of T. cruzi in host fibroblasts – cell-based, beta-gal Tulahuen parasites, NIH3T3 host, luminescence, primary screen (AID 624255). Particulars: T. cruzi beta-gal in NIH3T3, GalScreen luminescence, 90 h; at 8.34 µM; hits give high values.
With `COc1ccc(S(=O)(=O)N(C)C[C@@H]2OCCCC[C@H](C)Oc3ccc(NC(=O)Nc4ccccc4)cc3C(=O)N([C@@H](C)CO)C[C@H]2C)cc1`, the inhibition is 37.1%.

In the case of `C[C@@H]1CN([C@@H](C)CO)S(=O)(=O)c2ccc(C#Cc3ccc(F)cc3)cc2O[C@H]1CN(C)C(=O)c1ccccn1`, the inhibition is 103% (active). Turning to `CCCNC(=O)C[C@@H]1C[C@H]2c3cc(NC(=O)Nc4ccccc4F)ccc3O[C@H]2[C@H](CO)O1`, the inhibition was 10.8%. For `CCCC#Cc1ccc2c(c1)O[C@H](CN(C)C(=O)CC)[C@@H](C)CN([C@H](C)CO)S2(=O)=O`, the inhibition is 94.9% (active). For `CN(C)C(=O)C[C@@H]1CC[C@H](NC(=O)NC2CCCC2)[C@H](CO)O1`, the inhibition is -49.3%. For the compound `OC[C@@H]1[C@@H](c2ccc(C#CC3(O)CCCC3)cc2)[C@@H]2CN(Cc3cncnc3)CCCCN12`, the inhibition was 18.1%. Consider `OC[C@@H]1[C@H](c2ccc(C3=CCCC3)cc2)[C@H]2CN(Cc3ccncc3)CCCCN12`, for which the inhibition is 75.8%. `COCC(=O)N(C)C[C@@H]1Oc2cc(C#CC3CC3)ccc2S(=O)(=O)N([C@H](C)CO)C[C@H]1C`: the inhibition was -43%.

For the compound `CO[C@H]1CC[C@H]2CCOc3c(C#N)cccc3C(=O)N(C)CC3(CCCCC3)CC(=O)N(C)C[C@@H]1O2`, the inhibition was 13.3%. `CC(C)CC#Cc1ccc2c(c1)O[C@@H](CN(C)C(=O)c1ccccc1F)[C@H](C)CN([C@H](C)CO)S2(=O)=O`: the inhibition is 54%.

As to `CN1C(=O)c2cc(NC(=O)c3ccccc3)ccc2OC[C@@H]2O[C@@H](CC(=O)NC3CCCC3)CC[C@H]21`, the inhibition is 18.9%. For `CCC(=O)N(C)C[C@H]1Oc2cc(C#CC3CC3)ccc2S(=O)(=O)N([C@H](C)CO)C[C@H]1C`, the inhibition was -39.9%. The figure for `O=C(Cc1ccncc1)NCC[C@@H]1CC[C@H](NC(=O)Nc2ccc(Cl)cc2)[C@@H](CO)O1` is 37%; for `O=C(C[C@@H]1CC[C@@H]2[C@H](COC[C@@H](O)CN2Cc2ccccc2)O1)NCCc1ccccc1` it is 13.4%; for `O=C(C[C@H]1CC[C@H]2[C@@H](COC[C@H](O)CN2C(=O)c2ccccn2)O1)N1CCN(c2ccccc2)CC1` it is -3.75%. As to `O=C(C[C@H]1CC[C@@H]2[C@H](COC[C@@H](O)CN2Cc2cccc(-c3ccncc3)c2)O1)N1CCOCC1`, the inhibition is 65.1%. Take `CN1c2ccc(C3=CCCCC3)cc2[C@H]2[C@H](CCN2S(=O)(=O)c2ccccc2)[C@@H]1CO`: the inhibition is 86.7%.

For the compound `COc1cccc(S(=O)(=O)Nc2ccc3c(c2)[C@H]2C[C@H](CC(=O)N4CCCCC4)O[C@@H](CO)[C@H]2O3)c1`, the inhibition was 32.8%. In the case of `C[C@@H]1CCCCO[C@@H](CN(C)Cc2ccc(C(=O)O)cc2)[C@@H](C)CN([C@@H](C)CO)C(=O)c2cc(NC(=O)Nc3ccc(C(F)(F)F)cc3)ccc2O1`, the inhibition was 14.7%. Take `CCS(=O)(=O)Nc1ccc2c(c1)C(=O)N(C)[C@@H]1CC[C@H](CC(=O)N[C@H]3CCN(Cc4ccccc4)C3)O[C@@H]1CO2`: the inhibition was 46.2%. For `C[C@@H]1CCCCO[C@@H](CN(C)Cc2ccc(C(=O)O)cc2)[C@H](C)CN([C@H](C)CO)C(=O)c2cc(NS(=O)(=O)c3cccs3)ccc2O1`, the inhibition is -101%. As for `Cc1ccc(S(=O)(=O)N2C[C@@H](O)COC[C@@H]3O[C@H](CC(=O)NCc4ccc(Cl)c(Cl)c4)CC[C@H]32)cc1`, the inhibition is 97.5% (active). As to `CC(C)(O)C#Cc1ccc([C@H]2[C@@H](CO)N3CCCCN(C(=O)c4ccncc4)C[C@H]23)cc1`, the inhibition was 10.9%.

For the compound `CCC(=O)N(C)C[C@@H]1Oc2ncc(C#Cc3ccccc3)cc2C(=O)N([C@@H](C)CO)C[C@H]1C`, the inhibition is 87.1%. For the compound `COCC(=O)Nc1ccc2c(c1)C(=O)N(C)[C@@H]1CC[C@H](CC(=O)NCC3CCCCC3)O[C@H]1CO2`, the inhibition is -49.4%.

As to `O=C(N[C@@H]1CC[C@H](CCn2cc(-c3ccccc3)nn2)O[C@H]1CO)c1cnccn1`, the inhibition was 20.6%. The value for `CNC[C@H]1OCCCC[C@H](C)Oc2ccc(NC(=O)Nc3c(C)noc3C)cc2C(=O)N([C@H](C)CO)C[C@H]1C` was 104% (active); that for `COc1ccccc1-c1ccc2n(c1=O)C[C@H]1[C@H](CO)[C@@H](C(=O)N[C@@H](C)c3ccccc3)[C@@H]2N1C` was 18.4%; that for `COc1cccc(-c2ccc3n(c2=O)C[C@@H]2[C@@H](CO)[C@H](C(=O)NCC4CC4)N(C(=O)NC(C)C)[C@H]32)c1` was -3.92%. In the case of `C[C@@H]1CCCCO[C@H](CN(C)S(=O)(=O)c2cccs2)[C@H](C)CN([C@H](C)CO)C(=O)c2cc(NC(=O)c3ccccc3)ccc2O1`, the inhibition was 88.6%.

With `CCCC#Cc1ccc2c(c1)O[C@@H](CN(C)CCC)[C@@H](C)CN([C@H](C)CO)S2(=O)=O`, the inhibition was 63.4%. Turning to `CCS(=O)(=O)Nc1ccc2c(c1)C(=O)N(C)[C@H]1CC[C@H](CC(=O)N[C@@H]3CCN(Cc4ccccc4)C3)O[C@H]1CO2`, the inhibition was 71.7%.

Take `COc1ccc(S(=O)(=O)Nc2ccc3c(c2)CC(=O)N([C@@H](C)CO)C[C@@H](C)[C@H](CN(C)S(=O)(=O)c2ccccc2)O3)cc1`: the inhibition was 0.553%. As for `C[C@H](O)C#Cc1ccc([C@H]2[C@H](CO)N3CCCCN(C(=O)c4ccc(F)cc4)C[C@@H]23)cc1`, the inhibition was 66.2%. The value for `Cc1ccc(S(=O)(=O)N(C)C[C@@H]2Oc3c(NC(=O)c4nc5ccccc5s4)cccc3C(=O)N([C@H](C)CO)C[C@@H]2C)cc1` was 110% (active); that for `N#Cc1ccc(-c2ccc3c(c2)[C@@H]2[C@@H](CCN2C(=O)Cc2ccncc2)[C@@H](CO)N3)cc1` was 108% (active); that for `CC(=O)N1[C@@H](CO)[C@H](c2ccccc2)[C@@H]1CN(C)C(=O)CN1CCOCC1` was 50.9%. For the compound `C[C@H]1CN([C@@H](C)CO)S(=O)(=O)c2ccc(C#CCN(C)C)cc2O[C@@H]1CN(C)Cc1ccc(F)cc1`, the inhibition is 115% (active).

Turning to `CCCNC(=O)Nc1ccc2c(c1)C(=O)N(C)[C@H]1CC[C@H](CC(=O)NC3CCC3)O[C@H]1CO2`, the inhibition is 57.7%.

Take `O=C(O)C[C@H]1C[C@@H]2c3cc(NC(=O)Nc4ccc(C(F)(F)F)cc4)ccc3O[C@@H]2[C@@H](CO)O1`: the inhibition is -33%. Turning to `O=C(C[C@H]1CC[C@H]2[C@@H](COC[C@H](O)CN2CCC(F)(F)F)O1)N1CCC(Cc2ccccc2)CC1`, the inhibition is 65.1%. The value for `N#C[C@@H]1[C@@H](c2ccc(C3=CCCCC3)cc2)[C@@H](CO)N1C(=O)c1cccc(F)c1` was 5.72%; that for `Cc1ccccc1-c1ccc([C@H]2[C@H]3CN(S(=O)(=O)c4ccc(F)cc4)CCCCN3[C@H]2CO)cc1` was 111% (active); that for `N#C[C@H]1[C@H](c2ccc(-c3ccccc3)cc2)[C@@H](CO)N1C(=O)Cc1ccccc1` was 79.5%. The value for `Cc1cccc(S(=O)(=O)N2C[C@@H](O)COC[C@H]3O[C@H](CC(=O)Nc4ccc(-c5ccccc5)cc4)CC[C@@H]32)c1` was 94.5%.

Consider `O=C(C[C@H]1CC[C@H]2[C@@H](COC[C@H](O)CN2C(=O)c2ccccc2F)O1)NCc1ccccc1`, for which the inhibition was -22.2%. For `COc1ccc(C#Cc2ccc([C@H]3[C@@H](CO)N4CCCCN(C(=O)Nc5ccccc5)C[C@H]34)cc2)cc1`, the inhibition is 80.4%. The figure for `C/C=C/c1ccc([C@@H]2[C@@H](CO)N(C(=O)CC)[C@H]2CN(C)C(=O)C2CC2)cc1` is 15%.

Turning to `Cc1ccc(S(=O)(=O)Nc2ccc3c(c2)C(=O)N([C@@H](C)CO)C[C@H](C)[C@@H](CN(C)C(=O)Nc2ccc(F)cc2)OCCCC[C@H](C)O3)cc1`, the inhibition is 92.5%. Consider `C[C@H]1CN([C@@H](C)CO)C(=O)c2ccccc2-c2ccccc2CO[C@@H]1CN(C)S(=O)(=O)c1ccc(C(F)(F)F)cc1`, for which the inhibition is 105% (active). Take `CO[C@H]1CC[C@@H]2CCOc3c(C#N)cccc3C(=O)N(C)C[C@H](C)C(=O)N(C)C[C@H]1O2`: the inhibition was 30.6%.

`Cc1ccccc1-c1ccc([C@@H]2[C@@H](CO)N3CCCCN(C(=O)Nc4cccc(F)c4)C[C@H]23)cc1`: the inhibition is 91.9%.

Turning to `C[C@@H]1CN([C@H](C)CO)C(=O)c2cc(NC(=O)c3ccccc3)ccc2O[C@@H](C)CCCCO[C@H]1CN(C)C(=O)c1ccncc1`, the inhibition was -20.8%.

In the case of `COCC(=O)N1C[C@H](C)[C@@H](OC)CN(C)C(=O)c2cc(NC(=O)c3ccc(OC)cc3)ccc2OC[C@H]1C`, the inhibition is 5.7%. `COCC(=O)N1C[C@H]2[C@@H](c3ccccc31)[C@@H](CO)N2Cc1ccccc1`: the inhibition was -14.2%. For `COc1cccc(S(=O)(=O)N2C[C@@H](O)COC[C@@H]3O[C@H](CC(=O)Nc4ccccc4)CC[C@H]32)c1`, the inhibition is 109% (active). Turning to `O=C(c1ccc(F)cc1)N1CCCCN2[C@@H](CO)[C@H](c3ccc(-c4ccccc4)cc3)[C@@H]2C1`, the inhibition is 61.8%. With `OC[C@@H]1[C@H](c2ccc(C#Cc3ccccc3)cc2)[C@@H]2CN(Cc3cncnc3)CCCCN12`, the inhibition is 112% (active). As for `C[C@H](CO)N1C[C@H](C)[C@@H](CN(C)C(=O)CCC(F)(F)F)OCCCC[C@H](C)Oc2ccc(NC(=O)C3CCCCC3)cc2C1=O`, the inhibition was 39.7%. `CCNC(=O)C[C@H]1CC[C@@H]2[C@H](COC[C@H](O)CN2S(=O)(=O)c2ccc(Oc3ccccc3)cc2)O1`: the inhibition is 2.89%. The figure for `C[C@@H]1CCCCO[C@@H](CN(C)C(=O)Nc2ccc(F)cc2)[C@H](C)CN([C@@H](C)CO)C(=O)c2cc(NS(C)(=O)=O)ccc2O1` is 23.8%; for `C[C@H]1CN([C@@H](C)CO)C(=O)c2cc(NC(=O)Nc3ccc4c(c3)OCO4)ccc2O[C@@H]1CN(C)Cc1ccc(Oc2ccccc2)cc1` it is 119% (active). In the case of `Cc1noc(C)c1NC(=O)N(C)C[C@@H]1OCCCC[C@H](C)Oc2ccc(NS(=O)(=O)c3c(C)noc3C)cc2C(=O)N([C@@H](C)CO)C[C@@H]1C`, the inhibition was -9.2%.

Turning to `CCCC#Cc1ccc([C@@H]2[C@H](CO)N3CCCCN(S(=O)(=O)c4ccccc4F)C[C@@H]23)cc1`, the inhibition is 37.8%. For the compound `N#C[C@@H]1[C@@H](c2ccccc2)[C@@H](CO)N1C(=O)Cc1ccccc1`, the inhibition was 105% (active). As to `C[C@H]1CN([C@@H](C)CO)S(=O)(=O)c2ccc(C#Cc3cccc(F)c3)cc2O[C@@H]1CN(C)S(=O)(=O)c1cn(C)cn1`, the inhibition is 102% (active). The figure for `CC(=O)Nc1ccc2c(c1)C(=O)N(C)[C@@H]1CC[C@@H](CC(=O)NCC3CCCCC3)O[C@@H]1CO2` is 8.56%; for `COc1ccc(-c2ccc3c(c2)O[C@@H](CN(C)CC2CCOCC2)[C@@H](C)CN([C@@H](C)CO)S3(=O)=O)cc1` it is 40.6%. `CNC[C@H]1OCCCC[C@@H](C)Oc2ccc(NS(C)(=O)=O)cc2C(=O)N([C@H](C)CO)C[C@H]1C`: the inhibition was 101% (active). The value for `CC=Cc1ccc2n(c1=O)C[C@@H]1[C@@H](CO)[C@H](C(=O)N[C@@H](C)c3ccccc3)[C@H]2N1Cc1ccncc1` (mixture of isomers) was 25.6%.

As for `COc1ccccc1S(=O)(=O)N1CC[C@@H]2[C@H]1c1cc(-c3ccccc3)ccc1N[C@@H]2CO`, the inhibition was 71.9%.

`C[C@@H]1CCCCO[C@H](CN(C)C(=O)Cc2ccccc2)[C@@H](C)CN([C@@H](C)CO)C(=O)c2cc(NC(=O)c3ccccc3)ccc2O1`: the inhibition is 46.7%.

As for `O=C(Nc1cc(F)ccc1F)N1CCCCN2[C@H](CO)[C@@H](c3ccc(-c4cccnc4)cc3)[C@@H]2C1`, the inhibition was 69.1%.
